Reference: PubChem BioAssay (Tox21)
Inconclusive results are not listed. Values without a mark were called inactive. Calls come from the whole dose curve.
% is set by controls: 0 for no effect and ±100 for the full control effect.

Assay: qHTS assay to identify small molecule agonists of the NFkB signaling pathway - cell viability counter screen (AID 1159515); note: nearly all actives have a fitted effect of over 55% in size
Details: NFkB-bla ME-180 viability, CellTiter-Glo luminescence, 5 h; series mostly up to 61 µM; activity, negative = cytotoxic: at the top concentration
Description: National Center for Advancing Translational Sciences [NCATS]
NIH Chemical Genomics Center [NCGC]
U.S. Environmental Protection Agency [EPA]
National Institutes of Environmental Health Sciences [NIEHS]
National Toxicology Program [NTP]
U.S. Food and Drug Administration [FDA]
Transcription factors and their stimulated target gene expression play pivotal roles across many cellular processes including responses to environmental stimuli. Proper regulation of associated pathways is critical to maintain cell health and function. Constitutive activation of transcription factor pathways has been implicated in tumors as it may block cellular functions such as apoptosis and lead to invasion and metastasis. One important transcription factor that stimulates gene expression in response to cytokines, UV radiation, and other stimuli is nuclear factor-kappa B (NFkB). To measure activation of the NFkB pathway, the CellSensor NFkB-bla ME-180 cell line (Life Technologies, Carlsbad, CA) that stably expresses beta-lactamase reporter gene under the regulation of a NF-kB response element was used. This assay allows measurement of the NFkB pathway activity induced by compounds in a ME-180 cell line. This system quantitates NF-kB activity using a FRET-based assay system where beta-lactamase expression disrupts FRET, allowing for fluorescent measurement of activity. This cell line has been used to screen the Tox21 10K compound library and to identify compounds that induce the NFkB pathway activity. The cytotoxicity of the Tox21 compound library against the NFkB-bla ME-180 cell line was tested in parallel by measuring cell viability using the CellTiter-Glo assay in the same wells.
Tox21 Assay Protocol Summary:
NFkB-bla ME-180 cells were dispensed at 2,000 cells/6 uL of assay medium per well into black wall/clear-bottom 1536-well plates using a Multidrop Combi (ThermoFisher Scientific, Waltham, MA) dispenser. After the assay plates were incubated at 37 C and 5% CO2 for an overnight, 23 nL of compounds dissolved in DMSO, positive controls or DMSO only was transferred to the assay plate by a Pintool station (Kalypsys, San Diego, CA). The assay plates were incubated at 37 C and 5% CO2 for 5 hr. One uL of LiveBLAzer B/G FRET substrate (Life Technologies) was added using a Flying Reagent Dispenser (Aurora Discovery, San Diego, CA) and the plates were incubated at room temperature for 1.5 hr. Fluorescence intensity (405 nm excitation, 460 nm and 530 nm emissions) was measured using an Envision plate reader (PerkinElmer, Shelton, CT). For cytotoxicity, 3 ul/well of CellTiter-Glo reagent was added into the assay plates using an FRD. After 30 min incubation at room temperature, the luminescence intensity was measured using a ViewLux plate reader (PerkinElmer).
With CS/C(C)=N/OC(=O)N(C)SN(C)C(=O)O/N=C(\C)SC the “activity, negative = cytotoxic” value was -1.76%. With CC1Sc2c(C(=O)O)c(=O)c3cc(F)c(N4CCNCC4)cc3n21 (stereo not given) the “activity, negative = cytotoxic” value was 8.08%. In the case of O=C(NC(=O)c1c(F)cccc1F)Nc1ccc(OC(F)(F)C(F)OC(F)(F)F)c(Cl)c1 (stereo not given), the “activity, negative = cytotoxic” value is reported as -2.51%. For ClP(Cl)(Cl)(Cl)Cl, the “activity, negative = cytotoxic” value was -11.6% [at 78.8 µM]. In the case of CCCCCCCCOC(=O)c1ccc(C(=O)OCCCCCCCC)c(C(=O)OCCCCCCCC)c1, the “activity, negative = cytotoxic” value is reported as -2.06% [at 78.8 µM]. In the case of CNP(=O)(OC)Oc1ccc(C(C)(C)C)cc1Cl (stereo not given), the “activity, negative = cytotoxic” value is reported as -17.8%. For COC(=O)C(Cl)C(=O)OC, the “activity, negative = cytotoxic” value was 5.04%. With OC(c1ccc(Cl)cc1)(c1ccc(Cl)cc1)c1cccnc1 the “activity, negative = cytotoxic” value was -0.0966%. In the case of Cc1ccccc1C(=O)Nc1cccc(OC(C)C)c1, the “activity, negative = cytotoxic” value is reported as -15.5%. For CCOP(=S)(Oc1ccc([N+](=O)[O-])cc1)c1ccccc1 (stereo not given), the “activity, negative = cytotoxic” value was 10.2%. With C=CCOC(C)=O the “activity, negative = cytotoxic” value was -0.54%. In the case of CCO[C@H]1O[C@@H]2OC3(C)CC[C@H]4[C@H](C)CC[C@@H]([C@H]1C)[C@@]24OO3, the “activity, negative = cytotoxic” value is reported as -2.56%. With C[C@H]1CNCCc2ccc(Cl)cc21 the “activity, negative = cytotoxic” value was -13.8%. In the case of CN1C[C@H](CNC(=O)OCc2ccccc2)C[C@@H]2c3cccc4c3c(cn4C)C[C@H]21, the “activity, negative = cytotoxic” value is reported as -4.88%. NCC(CC(=O)O)c1ccc(Cl)cc1 (stereo not given) showed an activity, negative = cytotoxic of 1.83% [at 0.628 µM]. With CCOC(=O)[C@]1(c2ccccc2)Oc2ccccc2[C@@H]1N the “activity, negative = cytotoxic” value was -14%. In the case of CCCN(CC1CC1)c1c([N+](=O)[O-])cc(C(F)(F)F)cc1[N+](=O)[O-], the “activity, negative = cytotoxic” value is reported as -0.62%. For CCOc1ccc(C(C)(C)COCc2cccc(Oc3ccccc3)c2)cc1, the “activity, negative = cytotoxic” value was 7.5%. With O=S1OC[C@@H]2[C@H](CO1)[C@]1(Cl)C(Cl)=C(Cl)[C@@]2(Cl)C1(Cl)Cl (stereo not given in full) the “activity, negative = cytotoxic” value was -7.9%. In the case of COc1nn(C(=O)NS(=O)(=O)c2ccccc2OC(F)(F)F)c(=O)n1C, the “activity, negative = cytotoxic” value is reported as 10.4%. For O=C(Nc1ccccc1)Nc1ccnc(Cl)c1, the “activity, negative = cytotoxic” value was 2.43%. In the case of CC(C)N(C(=O)COc1nnc(C(F)(F)F)s1)c1ccc(F)cc1, the “activity, negative = cytotoxic” value is reported as -9.64%. With S=C=NCc1ccccc1 the “activity, negative = cytotoxic” value was 9.21% [at 78.8 µM]. For COc1cc(CC(C)N)cc2c1OCO2 (stereo not given), the “activity, negative = cytotoxic” value was -9.19% [at 78.8 µM]. For Nc1ccc(N=Nc2ccc(-c3ccc(N=Nc4c(S(=O)(=O)O)cc5cc(S(=O)(=O)O)c(N=Nc6ccccc6)c(O)c5c4N)cc3)cc2)c(N)c1, the “activity, negative = cytotoxic” value was 0.563%. For O=C1NCN(c2ccccc2)C12CCN(CCCOc1ccc(F)cc1)CC2, the “activity, negative = cytotoxic” value was -5.14%. With C(=NC1CCCCC1)=NC1CCCCC1 the “activity, negative = cytotoxic” value was -4.01% [at 78.8 µM]. With N#CCC#N the “activity, negative = cytotoxic” value was 0.232%. With CCOP(=O)(OCC)O/C(=C/Cl)c1ccc(Cl)cc1Cl the “activity, negative = cytotoxic” value was -9.39%. In the case of COP(=S)(OC)Oc1ccc([N+](=O)[O-])cc1Cl, the “activity, negative = cytotoxic” value is reported as 5.77%. In the case of C/C=C/C=O, the “activity, negative = cytotoxic” value is reported as -7.71%. With CCOP(=O)(OCC)Oc1ccc([N+](=O)[O-])cc1 the “activity, negative = cytotoxic” value was 0.0275% [at 78.8 µM]. In the case of CCCC(Cn1cncn1)c1ccc(Cl)cc1Cl (stereo not given), the “activity, negative = cytotoxic” value is reported as -9.1%. In the case of NC(=O)CI, the “activity, negative = cytotoxic” value is reported as 9.38% [at 78.8 µM]. For C=CCN1CC[C@]23c4c5ccc(O)c4O[C@H]2C(=O)CC[C@@]3(O)[C@H]1C5, the “activity, negative = cytotoxic” value was -2.99%. In the case of c1ccc(C2CC2)c(OCC2=NCCN2)c1, the “activity, negative = cytotoxic” value is reported as 0.821%. In the case of CNC(C)Cc1ccccc1OC (stereo not given), the “activity, negative = cytotoxic” value is reported as 2.35%. With O=[N+]([O-])c1ccccc1CCl the “activity, negative = cytotoxic” value was 25.8% [at 78.8 µM]. For CC(=O)CCC(C)=O, the “activity, negative = cytotoxic” value was -21.1% [at 78.8 µM]. In the case of O=C(NC(=O)c1c(F)cccc1F)Nc1cc(Cl)c(Oc2ncc(C(F)(F)F)cc2Cl)c(Cl)c1, the “activity, negative = cytotoxic” value is reported as -3.16%.
